# Rows were chosen to be rich in hits. Some 7.3% of all compounds tested hit in one or more screens of this group.
# HCV inhibitor: HCV inhibition; 340,000 compounds, 3.4% hits; Potency, µM (series often up to 41.8 µM), inactives show at the highest dose activity change, negative = inhibition, actives largely listed as inhibitors; Huh7.5.1 HCVcc-Cre infection, luciferase reporter, 44 h; further: potency means the concentration at half of the fitted maximal effect
#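 Compounds are dispensed onto cells plated 4 h earlier at 1,000 per well, with HCVcc-Cre virus (about 0.5 moi) added next. Following 44 h of culture, luminescent signal is measured for 15 sec after 15 min with substrate at room temperature.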
# AmpC detergent: blocks E. coli AmpC beta-lactamase in detergent assay. AmpC hydrolysis of nitrocefin, absorbance 480 nm, 0.01% Triton. P00811. 370,000 compounds, 0.041% hits. Potency, µM (top dose mostly 114 µM), inactives show top-dose activity change, negative = inhibition, usual class: inhibitors;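 further: potency means the concentration at half of the fitted maximal effect; 0% = no-compound wells and -100% = no-enzyme wells; nearly all actives have a fitted effect of over 25% in size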
# Target sequence (P00811 whole entry, looked up): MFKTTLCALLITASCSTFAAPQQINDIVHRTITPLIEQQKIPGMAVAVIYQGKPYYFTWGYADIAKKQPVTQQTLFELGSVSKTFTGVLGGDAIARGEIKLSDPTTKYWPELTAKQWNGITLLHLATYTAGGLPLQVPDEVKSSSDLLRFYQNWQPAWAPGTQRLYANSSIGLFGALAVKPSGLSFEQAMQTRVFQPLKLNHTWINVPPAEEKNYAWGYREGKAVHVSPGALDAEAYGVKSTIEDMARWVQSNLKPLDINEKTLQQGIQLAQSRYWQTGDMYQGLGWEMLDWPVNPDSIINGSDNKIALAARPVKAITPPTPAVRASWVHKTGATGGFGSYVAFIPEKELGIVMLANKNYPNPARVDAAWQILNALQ
#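 AmpC (5.3 nM in the dispensed reagent) in 20 mM phosphate pH 7.0 with 0.01% (detergent screen) or 0.0001% Triton X-100 was preincubated with compounds for 15 min at room temperature. Nitrocefin was then added from an 800 uM solution, and hydrolysis was followed at 480 nm.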
# FMDV antiviral: blocks foot and mouth disease virus. FMDV antiviral cell-based qHTS. Potency, µM (doses to about 57.9 µM), without a hit: at the highest dose activity change, negative = inhibition, hits mostly inhibitors. 410,000 compounds, 1.2% hits; calls by dose curve; tested in HEK293T cells; further: read-out not given here; potency means the concentration at half of the fitted maximal effect; nearly all actives have a fitted effect of over 45% in size
# HCMV antiviral: human cytomegalovirus inhibition | HFF cells, HCMV-luciferase reporter, 72 h; stronger effect = lower value | activity change, negative = inhibition, % at 57.5 µM | 410,000 compounds, 4.5% hits; in the data active means activity change below about -60%; inconclusive means no clear call, values can overlap the other calls; inactive means above about -39%
#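 Cell-based, HFFs, 1000 cells/well, 16 h 37C; cpds in DMSO + HCMV-luc, MOI 1 PFU/cell; 72 h 37C; OneGlo luminescence after 5 min RT; norm. to buffer vs Salinomycin 10uM.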
# AmpC no deterg: blocks E. coli AmpC beta-lactamase in detergent-free assay; P00811; AmpC nitrocefin hydrolysis, absorbance 480 nm, 0.0001% Triton; Potency, µM (series often up to 57.1 µM), for inactives: top-dose activity change, negative = inhibition, hits mostly inhibitors; 330,000 compounds, 0.52% hits; AID 485341;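 further: potency means the concentration at half of the fitted maximal effect; plate controls were no compound for no effect and no enzyme for full effect; nearly all actives have a fitted effect of over 20% in size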
#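 20 mM phosphate pH 7.0 + 0.01% (detergent screen) or 0.0001% Triton X-100; 5.3 nM AmpC reagent; cpd preinc 15 min RT; nitrocefin (800 uM stock) to start; A480 q20 s × 4 min; Activity was normalised to no-enzyme and no-compound control wells.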
# * hit, by the source's call; ? = inconclusive; · = not tested or not shown. Unless noted, the call rests on the fitted dose curve; in most records, active means well fitted curve in the direction sought with a large enough effect; inconclusive means small, poorly fitted or top-dose-only effect, or another doubt; inactive means no such curve, though single readings can be large; an effect the other way counts as inactive or inconclusive. Unless noted, on the % scale 0 is the no-effect control and ±100 the full control effect.
SMILES,HCV inhibitor,AmpC detergent,FMDV antiviral,HCMV antiviral,AmpC no deterg
CN(CCc1ccccn1)C(=O)c1cc(COc2ccc(F)cc2F)on1,27%,1%,6%,?,37%
CC(NC(=O)c1ccccc1F)c1nnc(SCC(=O)NC2CCCC2)n1C (centres undefined),8%,-9%,-10%,-64*,-6%
Cc1cnc(NC(=O)Nc2ccc(Cl)cc2)s1,?,3%,31%,-104*,-40%
COCCNC(=O)c1cccc(NC(=O)C2=C(C)OCCS2)c1,9%,-1%,-4%,-40,10%
COC(=O)c1cc(NC(=O)CC2SC(=Nc3ccccc3)N(CCc3c[nH]c4ccccc34)C2=O)cc(C(=O)OC)c1 (centres undefined),4.5µM*,1%,-16%,26,-3%
O=C(NN1C(=O)C2CC=C(Cl)CC2C1=O)c1ccncc1 (centres undefined),18%,3%,-10%,11,-12%
O=C(C1CCOC1)N1CCOc2ccc(CN3CCC(Oc4cccnc4)CC3)cc2C1 (centres undefined),·,·,0%,·,·
CN1CCN(Cc2cc(COCc3ccccc3)c3cccnc3c2O)CC1,3.2µM*,?,-19%,?,36%
COc1ccccc1N(C(=O)CCl)c1cn(C(C)=O)c2ccccc12,?,-1%,18µM*,-97*,42%
C/C(CC(=O)Nc1ccc2ccccc2c1)=N\NC(=O)c1ccc(O)c(O)c1,-4%,0%,11%,-29,-24%
CCNC(=S)NNc1nnc(-c2ccccc2)c(-c2ccccc2)n1,-14%,?,-12%,27,-48%
O=C(Nc1ccc(N2CCCCC2)c(Cl)c1)c1cccnc1,?,?,9%,-78*,1%
CCOC(=O)NC(=O)c1cn(-c2ccc(OC)cc2)c(=O)[nH]c1=O,18%,?,-11%,35,-6%
Cc1cccn2c(=O)c(/C=C(\C#N)C(=O)NC3CCS(=O)(=O)C3)c(N3CCC(C(N)=O)CC3)nc12 (centres undefined),5%,?,0%,?,-1%
CC(=O)Nc1nonc1-c1nnc(SCc2ccc(Cl)cc2)n1C,·,3%,-6%,-14,·
COCCNCCCOc1ccc(Br)cc1Cl,10µM*,-9%,9%,-13,-3%
CCN(CC)S(=O)(=O)c1cc(NC(=O)c2ccc3c(c2)NC(=O)C(C)S3)ccc1C (centres undefined),4µM*,-10%,25µM*,-80*,-23%
CC1CCC2(CC1)NC(=O)N(NC(=O)c1cccs1)C2=O (centres undefined),15%,?,6%,-5,-20%
CCOc1ccccc1NC(=O)CSc1ccc(-c2ccco2)nn1,-18%,0%,-23%,-27,32µM*
O=S(=O)(c1ccc(SCCOc2ccc(F)cc2)nc1)N1CCCC1,16µM*,7%,?,?,-22%
Cc1c([N+](=O)[O-])c2ccc(O)cc2n1-c1ccccc1,?,-1%,-2%,-68*,-21%
COc1cccc(-c2ccc(O)c(CNCc3cccc(OC)c3OC)c2)n1,·,·,-3%,·,·
COc1ccc(-c2cn(Cc3ccc(C(N)=O)cc3)c(-c3ccncc3)n2)cc1,1%,-10%,56%,93,12%
O=C(CS(=O)(=O)c1cn(CC(=O)N2CCOCC2)c2ccccc12)NCc1ccc(F)cc1,14%,-1%,-17%,6,22%
C[C@H]1CNC(=O)c2c(C(=O)N3CCN(c4ccccc4)CC3)ncn21,·,·,·,-2,·
SMILES,HCV inhibitor,AmpC detergent,FMDV antiviral,HCMV antiviral,AmpC no deterg
O=C(NCc1ccccc1)C1Cc2c(-c3cccc(F)c3)ccnc2O1 (centres undefined),·,·,-6%,-69*,·
Cc1ccc(CC(NC(=O)c2ccccc2)C(=O)N2CCCC2C(=O)O)cc1 (centres undefined),17%,-7%,2%,-107*,-8%
CCCC(=O)N1CCC1(C)C(=O)Nc1scc(C)c1C#N (centres undefined),·,·,-16%,·,·
CCSc1nc2c(c(=O)[nH]c(=O)n2C)n1CC(O)COc1ccccc1C (centres undefined),?,-4%,20µM*,44,19%
Cc1cc(Nc2cccc(Cl)c2)nc2ccc(NC(=O)COc3ccc(Cl)cc3)cc12,·,19%,-18%,-106*,·
COc1ccc(C(=O)c2cn(Cc3ccc(C)cc3)c3cc4c(cc3c2=O)OCO4)cc1,·,10%,-25%,-65*,·
CN(Cc1ccc(Cl)cc1Cl)C(=O)c1cc(=O)c2ccccc2o1,-12%,-11%,0%,-63*,39%
O=C1CCCN1CCCNc1ccc2nnc(CCC(=O)N3CCN(c4ccc(F)cc4)CC3)n2n1,9%,4%,-5%,-32,58%
O=c1c(Cc2ccccc2)c(O)c2cccc3c4c(n1c23)CCCC4,24%,0%,-3%,21,7.9µM*
COc1ccc(C)cc1NS(=O)(=O)c1ccc2[nH]c(=O)c(=O)[nH]c2c1,·,-3%,-13%,6,·
CCOC(=O)N1CCN(C(=O)c2ccc3c(c2)ncn3C2CCCC2)CC1,22%,?,·,-62*,19%
COc1ccc(N2C(=O)CC(NNc3nc4ccccc4s3)C2=O)cc1 (centres undefined),16%,-5%,-7%,29,-1%
COc1cc2c(C#N)c(N3CCN(c4ccccc4OC)CC3)nc(N)c2c(N)n1,?,-2%,40µM*,-28,?
Cc1ccc(Oc2nc(C(F)(F)F)nc3ccccc23)cc1,-1%,4%,-27%,-69*,-35%
CC(C)(C)C(=O)Nc1ccc(N2CCN(c3ccc(C(F)(F)F)cn3)CC2)nc1,-10%,-10%,-15%,-10,-14%
O=C1/C(=C\c2ccccc2)CN(C(=O)CCN2CCCCC2)C/C1=C/c1ccccc1,?,·,7.9µM*,-100*,·
CCc1nc2n(n1)C(O)c1cc([N+](=O)[O-])ccc1S2 (centres undefined),?,-2%,-19%,12,1%
O=C(Nc1ccccn1)C(c1ccccc1)c1ccccc1,·,·,0%,-5,·
CCOc1ccc(CN2CCc3nc(N4CCN(c5ccccc5OC)CC4)ncc3C2)cc1OC,·,-3%,20µM*,?,·
Cc1ccccc1CN1CCCC(C(=O)Nc2ccc(-c3ccn[nH]3)cc2)C1 (centres undefined),?,3%,-19%,-63*,7%
O=C(Nc1ccc(CN2CCOCC2)cc1)c1cc2ccccc2o1,35µM*,-3%,·,21,-3%
COc1cc(NC(=O)N2CCC(CN3CCOCC3)CC2)cc(OC)c1OC,·,14%,-12%,21,·
O=C(CNc1ccccc1)N/N=C/c1ccc([N+](=O)[O-])o1,?,-13%,-4%,-82*,-36%
COc1cccc(CC(=O)Nc2nc(-c3cccnc3)cs2)c1,-8%,-1%,-19%,-62*,-35%
OCCNc1ncnc2c1ncn2[C@H]1CN(C2CCCC2)C[C@@H](CO)O1,·,·,-20%,-9,·
O=c1cc(-c2ccccc2)[nH]c2ccc(F)cc12,-10%,-9%,5%,-62*,-23%
Cc1cc(=O)n(Cc2ccc(F)cc2Cl)c2c1c(C)nn2-c1ccccc1,·,3%,18%,2,·

# Bioassay records (PubChem BioAssay)
